The list is not random: actives were taken first. Their share in the collection is about 11%.
HPGD inh – blocks human HPGD enzyme activity | actives 4.3% (n = 150,000) | P15428 | Potency, µM, for the others: top-dose activity change, negative = inhibition, usual class: inhibitors | purified HPGD, NADH fluorescence kinetic, PGE2 substrate; note: potency is the fitted concentration of half-maximal effect
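20 nM HPGD preincubated 15 min at room temperature with compound in 50 mM Tris-HCl pH 8, 0.01% Tween 20. Started with 1 mM NAD+ and 30 uM prostaglandin E2; NADH fluorescence (360/450 nm) read 5 times over 30-s intervals, last minus first.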
ALDH1A1 block – inhibitors of human aldehyde dehydrogenase 1A1; actives 7.3% (n = 220,000); Purified ALDH1A1, NADH fluorescence, propionaldehyde substrate; Potency, µM (titrated, usually from 75.3 µM), without a hit: top-dose activity, negative = inhibition, usual class: inhibitors; AID 1030;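 note: potency is the fitted concentration of half-maximal effect; plate controls were no enzyme wells and a reference inhibitor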
Target sequence (P00352 whole entry, looked up): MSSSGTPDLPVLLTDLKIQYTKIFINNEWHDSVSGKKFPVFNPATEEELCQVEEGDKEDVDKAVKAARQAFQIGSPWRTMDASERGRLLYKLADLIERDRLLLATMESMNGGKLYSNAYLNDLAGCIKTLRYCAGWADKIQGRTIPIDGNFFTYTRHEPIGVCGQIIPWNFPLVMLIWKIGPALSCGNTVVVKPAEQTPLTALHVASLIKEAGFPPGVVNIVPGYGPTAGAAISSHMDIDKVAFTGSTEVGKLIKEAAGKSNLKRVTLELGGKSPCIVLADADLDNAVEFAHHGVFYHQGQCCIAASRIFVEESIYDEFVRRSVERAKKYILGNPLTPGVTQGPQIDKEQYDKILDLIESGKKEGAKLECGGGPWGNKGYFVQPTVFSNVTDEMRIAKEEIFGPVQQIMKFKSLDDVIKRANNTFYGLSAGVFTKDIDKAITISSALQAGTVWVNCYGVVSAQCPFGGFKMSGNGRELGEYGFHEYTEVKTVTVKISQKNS
PNC assembly inh – blocks assembly of the perinucleolar compartment | activity change (PNC), negative = inhibition, % at 10 µM | PC3M PTB-GFP, PNC prevalence imaging, 16 h; stronger effect = lower value | actives 3.1% (n = 140,000);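 active = readout at or below -70, meaning at least 70% loss of cells showing the perinucleolar compartment, a nuclear body marking cancer cells; inconclusive = readout between -30 and a set limit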;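 note: plate controls were DMSO wells for no effect and camptothecin positive control wells for full effect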
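Read-out is percentage of cells bearing a perinucleolar compartment, from automated 20x imaging of fixed, Hoechst-stained PC3M PTB-GFP cells. Cells were seeded 4 h, then exposed 16 h to compound (23 nl of library stock) in duplicate plates.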
An asterisk follows results filed as active; ? = inconclusive; · = not tested or not shown; ! = repeats disagree; [ ] = dose if it differs, or a comment. Unless noted, calls come from the whole dose curve; as a rule, active = well fitted inhibition curve with a large enough effect (not every such curve was filed as active); inconclusive = small, poorly fitted or top-dose-only effect, or another doubt; inactive = no such curve, though single readings can be large or run the other way. Unless noted, % is set by controls: 0 for no effect and ±100 for the full control effect.

SMILES	HPGD inh	ALDH1A1 block	PNC assembly inh
CCOC(=O)c1c(NC(=O)CSc2nncn2C)sc(C)c1C	-14%	-4%	-81*
Cn1nnnc1SCC(=O)NC(=O)Cc1ccccc1	1%	15%	0
CCOC(=O)c1ccc(NC(=O)NC(C)C2CCCO2)cc1 (stereo not drawn)	-8%	-3%	19
Cc1nnc(SC(C)C(=O)N2CCc3ccccc32)s1 (stereo not drawn)	-5%	6%	32
O=C1CC(=O)N(c2ccccc2)N1c1ccccc1	-7%	-13%	?
Cc1ccc(C(=O)C2=C(O)C(=O)N(Cc3ccccc3)C2c2cccnc2)o1 (stereo not drawn)	-12%	-5%	?
Cc1ccc(-c2noc(CSc3nnnn3C3CCCCC3)n2)cc1	-13%	14µM*	-17
O=C(c1ccco1)N1CCN(S(=O)(=O)c2ccc(Br)s2)CC1	?	8.9µM*	-6
COC(=O)C1=C(C)NC(=O)/C1=C\c1cc(C)n(-c2cc(C)cc(C)c2)c1C	-6%	-13%	14
CN(CC(=O)Nc1cccc2ccccc12)c1ccc(S(=O)(=O)N2CCOCC2)cn1	-3%	64%	?
N#CCC(=O)N/N=C/c1cn(Cc2ccc(Cl)c(Cl)c2)c2ccccc12	·	-14%	·
O=C(NCCc1ccc(Cl)cc1)C1CCN(C(=O)c2sccc2-n2cccc2)CC1	0%	0.5µM*	-25
O=S(=O)(O)c1ccc(-c2nnc(-c3ccccn3)nc2-c2ccc(S(=O)(=O)O)o2)o1	-5%	?	·
CSc1ccc(Cl)c(C(=O)NC2CCCC2)c1	16µM*	9%	20
N=C1C(c2ccccc2)=C(O)CN1c1cccc(O)c1	·	6%	·
FC(F)(F)c1cnc(Oc2ccccc2-c2nnco2)c(Cl)c1	-28%	14%	-15
O=C(O)CCC(=O)CCC(=O)c1ccc(Cl)cc1	-17%	-1%	-1
CN(CCc1cnn(C)c1)Cc1cn[nH]c1-c1ccc(-c2ccccc2)cc1	·	-1%	·
O=C(NN=C1C2CC3CC1CC(Cl)(C3)C2)c1cccs1	·	3.2µM*	·
CN1C(=O)CC(Sc2ncccc2C(=O)O)C1=O (stereo not drawn)	-1%	-5%	-6
COC(=O)CSc1nnc(CNC(=O)c2ccco2)n1-c1ccc(F)cc1	·	-15%	?
CCOC(=O)N1CCN(C(=O)CCC(=O)N2CCOc3ccc(C)cc32)CC1	·	25µM*	-2
N#C/C(=C\c1c(N2CCC(C(N)=O)CC2)nc2ccccn2c1=O)S(=O)(=O)c1ccccc1	-24%	?	-7
CN(C)c1ccc(C(c2nnnn2CCOC(=O)Nc2ccc(Cl)cc2)N2CCOCC2)cc1 (stereo not drawn)	-25%	25µM*	30
COc1ccc(Cn2ccnc2CO)cc1[N+](=O)[O-]	·	6.3µM*	·
SMILES	HPGD inh	ALDH1A1 block	PNC assembly inh
CCOC(=O)c1c(NC(=S)Nc2ccccc2)sc2c1CC(C)(C)SC2	?	2.5µM*	26
CCOc1cc(C2NC(=O)NC(C)=C2C(C)=O)cc(Cl)c1OCC(=O)O (stereo not drawn)	-9%	11%	11
O=C(NN=C1C2CC3CC(C2)CC1C3)c1ccncc1	2%	-8%	-26
CCN(CC)S(=O)(=O)c1c(OC)cc(C)c(Cl)c1C	·	5%	·
Cc1ccc(S(=O)(=O)N2CCCC2C(=O)O)cc1 (stereo not drawn)	-11%	3%	10
Cc1cc(F)ccc1NCc1ccncc1	-6%	-1%	?
CCOc1ccc2nc(N3CCC(C(=O)N4CCN(C(=O)c5ccco5)CC4)CC3)sc2c1	-1%	16µM*	-14
O=C(Nc1ccccc1)N(CCCN1CCOCC1)Cc1cccs1	-2%	0%	21
O=C(COc1ccc(Br)cc1)OCc1nnc(-c2ccccc2)o1	28µM*	-11%	18
O=C(NCc1ccccc1)c1ccc(CN2CCOCC2)cc1	-16%	?	5
CN(C)C(=O)C1(c2ccccc2)CCN(S(=O)(=O)c2ccccc2)CC1	-9%	-6%	19
C1CCC(NC(=NC2C3CC4CC(C3)CC2C4)N2CCOCC2)CC1 (stereo not drawn)	·	0%	·
COc1ccc2nc(Nc3sc4c(c3C(N)=O)CCCC4)sc2c1	16µM*	8.9µM*	-9
Cc1c(Cl)cccc1NC(=S)N1CCCN(Cc2ccc(F)cc2)C1	·	-5%	·
COc1ccc(N(C(=O)CNC(=O)c2cccs2)C(C(=O)NCC2CCCO2)c2ccccc2)cc1OC (stereo not drawn)	·	1%	·
O=C1CC2(CCCC2)CC(=O)N1CCNCC1COc2ccccc2O1 (stereo not drawn)	·	28µM*	·
O=C1CN(C(=O)COC(=O)/C=C/c2ccc(OC(F)F)cc2)c2ccccc2N1	-19%	6%	?
C/C(NCCN1CCOCC1)=C(\C#N)C(N)=O	-13%	3%	39
CCCCn1nnnc1SCC(=O)NCc1ccco1	5%	-6%	-14
COC(=O)C1=C(C(=O)OC)[C@@H]2N(C)c3ccc(OC)cc3[C@@]23C[C@@H](C(=O)OC)N(S(=O)(=O)c2ccc(C)cc2)C3=N1	2%	-10%[13.5 µM]	·
COc1ccc(NC(=S)NC(NC(=O)c2ccccc2Cl)C(Cl)(Cl)Cl)c([N+](=O)[O-])c1 (stereo not drawn)	-17%	8.9µM*	2
Cc1ccnc2c(N3C(=O)C4C5c6ccccc6C(c6ccccc65)C4C3=O)cccc12 (stereo not drawn)	-10%	?	14
COC(=O)c1ccc(OS(=O)(=O)c2ccc(NC(C)=O)cc2)cc1	-7%	?	-2
Cc1cc2c(cc1Cl)C(c1ccc3c(c1)OCO3)CC(=O)O2 (stereo not drawn)	-6%	9%	·
CCc1ccc2[nH]c(=O)c(CN(Cc3ccc4c(c3)OCO4)Cc3nnnn3C3CCCC3)cc2c1	-29%	?	42
SMILES	HPGD inh	ALDH1A1 block	PNC assembly inh
OC[C@H]1O[C@@H](n2cnc3c(NC4CCCC4)ncnc32)[C@H](O)[C@@H]1O	-7%	1%	-115*
O=C1C2C(C(=O)N1/N=C/c1cccc([N+](=O)[O-])c1)C1C=CC2C12CC2 (stereo not drawn)	16µM*	16µM*	?
CCCCCn1c(=O)[nH]c2cc(C(=O)NCc3ccccn3)ccc2c1=O	·	13µM*	·
O=c1c(S(=O)(=O)c2ccc(Cl)cc2)cn(Cc2ccccc2F)c2ccc(F)cc12	?	-10%	-4
COc1cccc([C@H]2Oc3ccc(OC)cc3/C(=N\OC[C@@H](O)[C@@H]3O[C@@H]4OC(C)(C)O[C@@H]4[C@H]3O)[C@@H]2O)c1	·	-8%[13.5 µM]	·
CCCN1C(=O)/C(=C\c2ccncc2)SC1=Nc1ccccc1	32µM*	-3%	?
CC(C)c1nc2sc3c(=O)[nH]cnc3c2c2c1CCC2	?	?	-84*
CC(C)=CCC/C(C)=C/CC/C(C)=C/CSCC(=O)O	-12%	0%	·
CN(C)C(=O)c1ccc(-c2nc(NCc3cccnc3)c3ccccc3n2)cc1	16µM*	-1%	·
CCOC(=O)c1c(-c2cccs2)csc1NC(=O)c1ccco1	?	7%	-100*
CC(C)N(Cc1nc(-c2ccc(Cl)cc2)no1)C(=O)CN(C)S(=O)(=O)c1ccc(Cl)cc1	-11%	?	?
NCCC[C@@H](CC(=O)N[C@@H]1CCCC[C@H]1C(=O)N[C@H](CC(=O)N[C@@H](CCC(=O)O)CC(=O)O)Cc1c[nH]c2ccccc12)NC(=O)C[C@H](Cc1c[nH]c2ccccc12)NC(=O)[C@@H]1CCCC[C@H]1N	-12%	?	·
Cc1nc(-c2ccccc2)sc1-c1nc(-c2ccncc2)ncc1S(=O)(=O)c1ccccc1	?	?	58
Cc1cc(-c2ccccc2)c2c(=O)[nH][nH]c2n1	-11%	5%	19
Cc1cccc(OCc2nc(-c3cccnc3)no2)c1	-8%	6%	18
